Experimental findings from PubChem BioAssay (Tox21) are described below.

The nature of assay [1]: qHTS assay to identify small molecule agonists of the sonic hedgehog signaling (Shh) pathway (AID 1259368).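 Also: NIH/3T3-derived 3T3Gli1-Luc cells carrying a stable Gli1-driven firefly luciferase reporter; series mostly up to about 92 µM; nearly all actives have a fitted effect of over 15% in size.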 The method, boiled down:
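Mouse fibroblast (NIH/3T3) reporter cells with stably integrated Gli1-Luc were treated 24 hr with compound; firefly luciferase luminescence served as the read-out.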
Background: Quantitative high-throughput screening tests each substance at several concentrations.

Assay [2] is described as follows: qHTS assay to identify small molecule antagonists of the sonic hedgehog signaling (Shh) pathway (AID 1259369). Also: nearly all actives have a fitted effect of over 45% in size. Also: potency is read from the fitted curve at half-maximal effect. A digest of the protocol: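 Conditioned medium drives Shh signalling in 3T3Gli1-Luc cells; compounds in DMSO co-applied, 24hr at 37 C, then luciferase luminescence.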
Assay [3] in a line: qHTS assay to identify small molecule agonists or antagonists of the thyroid stimulating hormone receptor (TSHR) signaling pathway - wild type cell line counter screen (AID 1259384). The method, boiled down: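 Wild-type HEK293 cells were plated 18 h at 37 C/5% CO2, pin-dosed with compound plus Ro20-1724 medium, held 30 min at room temperature, then given cAMP-d2 and anti-cAMP-cryptate; fluorescence was read after 1 h. Fifteen concentrations, triplicate.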

In assay [4] the target is Thyrotropin receptor (Homo sapiens) (UniProt P16473). Briefly: qHTS assay to identify small molecule antagonists of the thyroid stimulating hormone receptor (TSHR) signaling pathway (AID 1259385). Also: nearly all actives have a fitted effect of over 20% in size. The method, boiled down: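 TSHR-HEK293 cells were plated and held 18 h at 37C/5% CO2, then given compound plus Ro20-1724 and stimulated with TSH at 1.5 ng/mL final. After 30 min at room temperature, cAMP was detected with cAMP-d2/anti-cAMP-cryptate (1 h) by fluorescence.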

The nature of assay [5]: qHTS assay to identify small molecule agonists of the estrogen receptor alpha (ER-alpha) signaling pathway in the presence of an antagonist - cell viability counter screen (AID 1259386; active = well fitted curve in the direction sought with a large enough effect in the repeat runs; an effect the other way counts as inactive or inconclusive;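 also: series mostly up to about 92 µM; cells exposed to compounds for 22 h at 37 °C before the viability read; nearly all actives have a fitted effect of over 30% in size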). The method, boiled down: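 ICI-182,780 at 10.0nM final accompanies the compound titration (15 concentrations, 22hr, 37C) on VM7Luc4E2 cells. The CellTiter-Fluor fluorescence readout runs in the same wells as the luciferase assay.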

The target of assay [6] is Progesterone receptor (Homo sapiens) (UniProt P06401). Kind of assay: qHTS assay to identify small molecule agonists of the progesterone receptor (PR) signaling pathway (AID 1346784). Also: nearly all actives have a fitted effect of over 30% in size. The method, boiled down: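 Compounds were tested for PR agonism in HEK 293T cells bearing a beta-lactamase gene under UAS control. Treatment lasted 16 hr at 37C; signal came from fluorescence of a FRET substrate.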

Assay [7] shares this target. Briefly: qHTS assay to identify small molecule antagonists of the progesterone receptor (PR) signaling pathway (AID 1346795; active = well fitted inhibition curve with a large enough effect in the signal ratio in the repeat runs, not every such curve was filed as active; the % refers to the signal ratio; also: potency is read from the fitted curve at half-maximal effect). A digest of the protocol: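 In HEK293T cells bearing the PR-UAS-bla reporter, compound effects on promegestone-driven (1 nM) beta-lactamase expression are assessed after 16 hr using a fluorescent FRET substrate incubated 2 hr at room temperature.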

A short description of assay [8]: qHTS assay to identify small molecule agonists of the progesterone receptor (PR) signaling pathway - cell viability counter screen (AID 1346799). Also: nearly all actives have a fitted effect of over 45% in size. A digest of the protocol: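 Here, 3,000 PR-UAS-bla HEK293T cells per well were treated with compounds for 16 hr after a 6 hr preincubation at 37C and 5% CO2; cell viability is the CellTiter-Glo luminescence signal.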
Assay [9] is described as follows: qHTS assay to identify small molecule antagonists of the TGF-beta/Smad signaling pathway - cell viability counter screen (AID 1346824; active = well fitted curve in the direction sought with a large enough effect in the repeat runs; an effect the other way counts as inactive or inconclusive; also: nearly all actives have a fitted effect of over 50% in size). The method, boiled down: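 SBE-bla HEK 293T cells were plated overnight at 37 C, then given compounds in DMSO plus TGF-beta1 (added as 0.25 ng/mL solution) for 5 hr. After the bla read, CellTiter-Glo was added to the same wells and luminescence read after 30 min at room temperature.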

Assay [10] can be described thus: qHTS assay to identify small molecule agonists of the TGF-beta/Smad signaling pathway - cell viability counter screen (AID 1346829; active = well fitted curve in the direction sought with a large enough effect in the repeat runs; an effect the other way counts as inactive or inconclusive; also: top concentration of the series differs between compounds; nearly all actives have a fitted effect of over 45% in size). A digest of the protocol: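 After overnight seating at 37 C and 5% CO2, reporter cells got compounds for 5 hr and FRET substrate for 2 hr; cell viability then came from CellTiter-Glo luminescence.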
A short description of assay [11]: qHTS assay to identify small molecule agonists of the TGF-beta/Smad signaling pathway (AID 1346859; active = well fitted activation curve with a large enough effect in the signal ratio in the repeat runs, not every such curve was filed as active; the % refers to the signal ratio; also: series mostly up to about 77 µM). A digest of the protocol: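 Each well held 4,000 SBE-bla HEK 293T cells incubated overnight before compound addition; 5 hr later the cleavable FRET substrate went on for 2 hr at room temperature, and fluorescence was read at two emissions.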
Assay [12] has as its target Thyrotropin-releasing hormone receptor (Homo sapiens) (UniProt P34981). Briefly: qHTS assay to identify small molecule antagonists of the thyrotropin-releasing hormone receptor (TRHR) signaling pathway (AID 1346877; active = well fitted inhibition curve with a large enough effect in the repeat runs, not every such curve was filed as active; also: series mostly up to about 51 µM). A digest of the protocol:
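Screening used HEK293 cells engineered with TRHR, with a brief 5 min room-temperature compound exposure preceding addition of TRH to 1 nM. The read-out was kinetic calcium-dye fluorescence, concentration-response from 15 doses in triplicate.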

Assay [13] is described as follows: qHTS assay to identify small molecule agonists of the androgen receptor (AR) signaling pathway in the presence of an antagonist - cell viability counter screen (AID 1259379; active = well fitted curve in the direction sought with a large enough effect in the repeat runs; an effect the other way counts as inactive or inconclusive;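 also: MDA-kb2 human breast cancer cells carrying an MMTV luciferase reporter; series mostly up to about 92 µM; nearly all actives have a fitted effect of over 25% in size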). The method, boiled down: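 A CellTiter-Fluor read-out measured viability of MDA-kb2 reporter cells (MMTV promoter with AR and GR response elements). Treatment: nilutamide 3.0uM final with compounds at 15 concentrations, 16 hr, 37C, 0% CO2.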

Assay [14] is described as follows: qHTS assay to identify small molecule agonists of the estrogen receptor beta (ER-beta) signaling pathway - cell viability counter screen (AID 1259380; active = well fitted curve in the direction sought with a large enough effect in the repeat runs; an effect the other way counts as inactive or inconclusive; also: nearly all actives have a fitted effect of over 30% in size). The method, boiled down:
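Cells used were ER-beta-UAS-bla HEK293T in medium with 2% charcoal-stripped FBS. They were treated for 16 hr at 37C. Viability came from CellTiter-Glo luminescence.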

A short description of assay [15]: qHTS assay to identify small molecule antagonists of the estrogen receptor beta (ER-beta) signaling pathway - cell viability counter screen (AID 1259382; active = well fitted curve in the direction sought with a large enough effect in the repeat runs; an effect the other way counts as inactive or inconclusive; also: series mostly up to about 92 µM; nearly all actives have a fitted effect of over 55% in size). The method, boiled down: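 Agonist-stimulated (1nM E2) ER-beta-UAS-bla HEK293T cells are incubated with library compounds for 16 hr at 37C. Cell viability is then assessed in the reporter-assay wells by adding CellTiter-Glo and reading luminescence after 30 min.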

Assay [16] is described as follows: qHTS assay to identify small molecule antagonists of the progesterone receptor (PR) signaling pathway - cell viability counter screen (AID 1346798; active = well fitted curve in the direction sought with a large enough effect in the repeat runs; an effect the other way counts as inactive or inconclusive; also: series mostly up to about 92 µM; nearly all actives have a fitted effect of over 50% in size). A digest of the protocol: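 Following a 4 hr attachment, PR-UAS-bla HEK293T cells in charcoal-stripped FBS medium were exposed to compounds with R5020 for 16 hr; CellTiter-Glo was added and luminescence read after 30 min at room temperature.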

Assay [17] deals with Estrogen receptor (Homo sapiens) (UniProt P03372). Kind of assay: qHTS assay to identify small molecule agonists of the estrogen receptor alpha (ER-alpha) signaling pathway in the presence of an antagonist (AID 1259383). Also: top concentration of the series differs between compounds; nearly all actives have a fitted effect of over 15% in size. A digest of the protocol:
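Using VM7Luc4E2 cells seeded 24hr before treatment, antagonist ICI-182,780 (10.0nM final) was added, followed by compounds at 15 concentrations. Plates incubated 22hr; ONE-Glo luminescence quantified reporter activity.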

Assay [18] concerns the target Androgen receptor (Homo sapiens) (UniProt P10275). Kind of assay: qHTS assay to identify small molecule agonists of the androgen receptor (AR) signaling pathway in the presence of an antagonist (AID 1259381). Also: nearly all actives have a fitted effect of over 15% in size. The method, boiled down: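 Using human MDA-kb2 cells with an MMTV promoter–luciferase construct (AR and GR response elements), agonist activity is scored under 3.0uM nilutamide (final) co-treatment; 16hr incubation, 37C, luminescence readout via ONE-Glo.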

Inconclusive results are not listed. More than one record can exist for a structure, and the calls need not agree. Activity calls are given as the source filed them. Unless noted, calls follow the shape of the full dose curve.

Chain of Progesterone receptor (Homo sapiens) (P06401 whole entry, looked up): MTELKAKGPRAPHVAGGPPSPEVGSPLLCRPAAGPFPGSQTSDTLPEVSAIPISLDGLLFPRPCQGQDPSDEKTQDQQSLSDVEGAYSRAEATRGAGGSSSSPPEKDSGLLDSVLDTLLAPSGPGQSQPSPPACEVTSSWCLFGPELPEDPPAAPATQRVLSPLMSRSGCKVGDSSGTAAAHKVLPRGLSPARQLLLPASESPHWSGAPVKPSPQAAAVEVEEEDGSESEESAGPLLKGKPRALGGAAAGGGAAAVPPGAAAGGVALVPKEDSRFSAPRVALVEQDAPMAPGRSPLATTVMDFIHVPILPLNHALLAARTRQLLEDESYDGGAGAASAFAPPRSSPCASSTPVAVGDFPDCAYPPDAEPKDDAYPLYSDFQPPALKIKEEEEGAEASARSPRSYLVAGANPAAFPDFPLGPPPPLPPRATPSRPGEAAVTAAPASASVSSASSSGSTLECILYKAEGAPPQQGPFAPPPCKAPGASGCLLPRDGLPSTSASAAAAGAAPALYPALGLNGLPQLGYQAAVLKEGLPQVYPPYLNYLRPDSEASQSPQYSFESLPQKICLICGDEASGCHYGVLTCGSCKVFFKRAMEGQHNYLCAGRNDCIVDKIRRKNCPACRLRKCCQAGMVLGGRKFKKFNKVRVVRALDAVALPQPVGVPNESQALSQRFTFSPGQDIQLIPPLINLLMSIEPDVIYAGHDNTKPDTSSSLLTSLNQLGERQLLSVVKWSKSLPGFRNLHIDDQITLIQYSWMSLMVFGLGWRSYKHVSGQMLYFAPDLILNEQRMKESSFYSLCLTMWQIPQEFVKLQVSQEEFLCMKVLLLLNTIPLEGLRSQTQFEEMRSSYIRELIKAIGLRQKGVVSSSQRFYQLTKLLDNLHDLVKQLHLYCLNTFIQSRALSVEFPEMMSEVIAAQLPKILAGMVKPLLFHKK
Chain of Thyrotropin-releasing hormone receptor (Homo sapiens) (P34981 whole entry, looked up): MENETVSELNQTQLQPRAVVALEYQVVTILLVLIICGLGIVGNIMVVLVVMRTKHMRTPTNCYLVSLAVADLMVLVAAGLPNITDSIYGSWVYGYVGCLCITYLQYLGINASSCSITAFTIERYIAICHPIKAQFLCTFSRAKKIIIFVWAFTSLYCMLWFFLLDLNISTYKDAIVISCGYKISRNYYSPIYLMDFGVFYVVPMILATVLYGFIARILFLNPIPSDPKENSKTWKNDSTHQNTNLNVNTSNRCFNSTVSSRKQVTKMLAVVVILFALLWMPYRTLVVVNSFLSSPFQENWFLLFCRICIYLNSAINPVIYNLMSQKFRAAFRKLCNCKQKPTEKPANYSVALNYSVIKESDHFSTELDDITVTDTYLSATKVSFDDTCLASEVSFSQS
Chain of Estrogen receptor (Homo sapiens) (P03372 whole entry, looked up): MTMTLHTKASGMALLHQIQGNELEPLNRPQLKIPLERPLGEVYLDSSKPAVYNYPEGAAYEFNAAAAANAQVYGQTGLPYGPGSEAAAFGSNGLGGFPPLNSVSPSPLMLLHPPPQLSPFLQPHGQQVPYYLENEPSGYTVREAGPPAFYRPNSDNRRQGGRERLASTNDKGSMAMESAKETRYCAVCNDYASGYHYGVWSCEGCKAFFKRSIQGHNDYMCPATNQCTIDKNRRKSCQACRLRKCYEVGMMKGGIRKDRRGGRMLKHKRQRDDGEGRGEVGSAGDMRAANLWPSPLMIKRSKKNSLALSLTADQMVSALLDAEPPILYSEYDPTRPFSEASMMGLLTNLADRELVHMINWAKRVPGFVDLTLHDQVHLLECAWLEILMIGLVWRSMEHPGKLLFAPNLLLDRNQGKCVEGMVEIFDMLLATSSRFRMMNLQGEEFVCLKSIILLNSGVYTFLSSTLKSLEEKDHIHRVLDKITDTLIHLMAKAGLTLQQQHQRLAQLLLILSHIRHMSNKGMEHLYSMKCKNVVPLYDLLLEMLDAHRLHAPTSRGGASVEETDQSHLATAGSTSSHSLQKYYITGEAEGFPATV
Chain of Thyrotropin receptor (Homo sapiens) (P16473 whole entry, looked up): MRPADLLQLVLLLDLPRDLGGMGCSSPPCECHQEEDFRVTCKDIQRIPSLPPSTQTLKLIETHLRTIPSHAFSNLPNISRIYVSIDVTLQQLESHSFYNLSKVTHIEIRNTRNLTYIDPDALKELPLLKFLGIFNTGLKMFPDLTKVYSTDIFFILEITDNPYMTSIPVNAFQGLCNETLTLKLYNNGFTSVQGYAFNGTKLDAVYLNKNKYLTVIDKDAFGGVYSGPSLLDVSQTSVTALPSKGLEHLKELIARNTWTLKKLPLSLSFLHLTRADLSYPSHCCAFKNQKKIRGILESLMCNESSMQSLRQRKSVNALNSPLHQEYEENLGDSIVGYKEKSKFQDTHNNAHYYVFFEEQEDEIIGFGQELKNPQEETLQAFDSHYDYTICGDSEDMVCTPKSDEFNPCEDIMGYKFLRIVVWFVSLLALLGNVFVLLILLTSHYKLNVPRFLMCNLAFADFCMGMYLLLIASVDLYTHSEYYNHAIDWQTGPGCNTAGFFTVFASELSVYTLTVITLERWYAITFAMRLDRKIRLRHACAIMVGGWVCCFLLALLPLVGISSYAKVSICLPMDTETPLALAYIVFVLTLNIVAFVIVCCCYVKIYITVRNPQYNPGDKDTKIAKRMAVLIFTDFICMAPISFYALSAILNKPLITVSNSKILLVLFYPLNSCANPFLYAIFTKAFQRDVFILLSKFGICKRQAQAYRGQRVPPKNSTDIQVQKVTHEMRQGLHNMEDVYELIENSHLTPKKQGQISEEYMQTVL
Chain of Androgen receptor (Homo sapiens) (P10275 whole entry, looked up): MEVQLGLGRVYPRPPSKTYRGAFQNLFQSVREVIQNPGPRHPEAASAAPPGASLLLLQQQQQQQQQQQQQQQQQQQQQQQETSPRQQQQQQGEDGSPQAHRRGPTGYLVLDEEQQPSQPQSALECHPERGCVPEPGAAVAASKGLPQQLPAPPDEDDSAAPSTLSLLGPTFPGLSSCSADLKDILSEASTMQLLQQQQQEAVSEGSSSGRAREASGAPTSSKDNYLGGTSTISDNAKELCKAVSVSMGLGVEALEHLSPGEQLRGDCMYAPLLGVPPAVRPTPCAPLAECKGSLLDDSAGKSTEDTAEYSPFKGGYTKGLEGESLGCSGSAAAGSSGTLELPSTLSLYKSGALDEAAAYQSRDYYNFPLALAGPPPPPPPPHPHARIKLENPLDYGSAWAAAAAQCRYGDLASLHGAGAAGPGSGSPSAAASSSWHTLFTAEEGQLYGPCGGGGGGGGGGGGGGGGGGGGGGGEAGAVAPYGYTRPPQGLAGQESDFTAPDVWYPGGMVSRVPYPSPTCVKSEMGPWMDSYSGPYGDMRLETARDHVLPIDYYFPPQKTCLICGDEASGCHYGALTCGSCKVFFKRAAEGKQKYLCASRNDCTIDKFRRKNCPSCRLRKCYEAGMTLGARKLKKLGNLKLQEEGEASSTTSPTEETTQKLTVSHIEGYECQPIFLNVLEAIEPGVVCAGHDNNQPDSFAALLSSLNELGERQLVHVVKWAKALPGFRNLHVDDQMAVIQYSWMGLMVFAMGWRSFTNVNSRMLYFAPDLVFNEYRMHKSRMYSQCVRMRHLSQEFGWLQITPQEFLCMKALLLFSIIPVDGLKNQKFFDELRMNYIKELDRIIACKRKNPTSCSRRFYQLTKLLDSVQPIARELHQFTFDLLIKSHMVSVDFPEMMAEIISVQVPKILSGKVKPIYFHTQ

Take `CC1(C)CCC(Cc2ccc(Cl)cc2)C1(O)Cn1cncn1` (stereo not given): the Potency result in assay [1], in [4], in assay [5], in [6], in assay [8] and in [9] was “inactive” in each case. Further, the Potency entry in [10] and in assay [12] was “inactive” each time. The Potency in [2] was 27.3 µM (active); in assay [7], 4.33 µM (active). Besides, the outcome in [3] and in assay [11] was inactive.

Regarding `C=COC(C)=O`, the Potency entry in assay [1], in [2], in [13], in [14], in assay [15] and in assay [4] was “inactive” each time. The Potency result in [5], in [6], in [7], in assay [16], in assay [8] and in assay [9] was “inactive” each time. For the same molecule, the Potency entry in [10] is “inactive”. Further, the call in [3] and in assay [11] was inactive.

For `N#Cc1ccc(Cl)cc1`, the Potency result in assay [1], in assay [2], in [13], in assay [14], in [15] and in assay [17] was “inactive” throughout. Besides, the Potency entry in [4], in assay [5], in assay [6], in assay [7], in assay [16] and in assay [8] was “inactive” throughout. Also, the Potency result in assay [9], in assay [10] and in [12] was “inactive” throughout. The molecule was called inactive in assay [3] and in [11].

Regarding `O=S1OC[C@@H]2[C@H](CO1)[C@]1(Cl)C(Cl)=C(Cl)[C@@]2(Cl)C1(Cl)Cl` (stereo not given in full), the Potency entry in [1], in [2], in [14], in [18], in assay [15] and in assay [17] was “inactive” each time. For the same molecule, the Potency result in assay [4], in assay [5], in [6], in assay [16], in assay [8] and in assay [9] was “inactive” in each case. For the same molecule, in assay [10], the Potency entry was “inactive”. The result in assay [3] and in assay [11] was inactive. The Potency in [7] was 30.6 µM (active).

Consider `C=CC(C)=O`, for which the Potency entry in assay [1], in [2], in assay [13], in assay [14], in [15] and in assay [17] was “inactive” each time. The Potency entry in assay [4], in assay [5], in assay [6], in assay [16], in assay [8] and in [9] was “inactive” each time. The Potency result in [10] and in assay [12] was “inactive” in each case. Besides, the molecule was classed as inactive in assay [3] and in assay [11].

As for `Brc1ccc(Oc2ccccc2)cc1`, the Potency entry in assay [1], in [13], in assay [15], in [4], in assay [5] and in assay [6] was “inactive” in each case. In addition, the Potency entry in assay [7], in [8], in [9], in assay [10] and in assay [12] was “inactive” throughout. The Potency in [2] is 31.4 µM (active) and inactive. For the same molecule, the call in assay [3] and in assay [11] was inactive.

`COCCOCCO`: the Potency entry in assay [1], in assay [13], in assay [15], in assay [17], in [4] and in assay [5] was “inactive” throughout. Also, the Potency result in [6] was “inactive”. Besides, the Potency in [2] was 27.3 µM (active). The outcome in [3] was inactive.

In the case of `CCOC(=O)C(Cl)C(C)=O` (stereo not given), the Potency result in assay [1], in [2], in assay [13], in [14], in assay [15] and in [17] was “inactive” in each case. For the same molecule, the Potency result in [4], in assay [5], in [6], in assay [7], in [16] and in assay [8] was “inactive” throughout. In addition, the Potency result in [9], in [10] and in assay [12] was “inactive” throughout. Besides, the molecule was classed as inactive in assay [3] and in assay [11].

As for `COP(=S)(Oc1cc(Cl)c(Br)cc1Cl)c1ccccc1` (stereo not given), the Potency result in assay [1], in assay [2], in assay [13], in assay [18], in assay [15] and in assay [17] was “inactive” each time. Besides, the Potency entry in assay [4], in [5], in assay [16], in [9], in [10] and in assay [12] was “inactive” in each case. The molecule was called inactive in [3] and in assay [11].
